Compound activity (PubChem)
Sampled rows, rich in hits. Any-hit rate of the full collection: about 19%.
HT1080 IDH1KD tx – toxicity to HT-1080 IDH1 knockdown cells (counter line); AID 686971; HT-1080 IDH1 knockdown viability, ATP luminescence, 48 h; 360,000 tested, 2% active; Potency, µM (highest dose often 46.1 µM), inactives show top-dose activity, negative = toxicity, hits mostly cytotoxic;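 further: 0% = DMSO wells and -100% = cell-free medium wells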
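Assay cells: HT-1080 with IDH1 knockdown, 750 per well, RPMI/5% FBS. Exposure: 48 h at 37 °C following 2 h pre-incubation. Read: CellTiter-Glo luminescence; fitted concentration-response, curve class assigned.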
KB-V1 MDR tox – KB-V1 MDR subline cytotoxicity. KB-V1 MDR cells viability, CellTiter-Glo, 72 h. Potency, µM (highest dose often 46.1 µM), hits mostly cytotoxic. 400,000 tested, 3.4% active. AID 1347076; further: nearly all actives have a fitted effect of over 60% in size
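Following 72 h at 37 degrees C with compound, KB-V1 cell viability was read by CellTiter-Glo luminescence, medium being phenol-red-free DMEM plus 10% FBS; concentration-response parameters came from normalized, curve-fitted qHTS data.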
TDP1 cell CPT – DT40-hTDP1 cell growth loss with CPT; chicken DT40 Tdp1-/-;hTDP1 cells + 20 nM CPT, ATP luminescence, 48 h; Potency, µM (series often up to 46.2 µM), without a hit: at the top dose activity change, negative = growth inhibition, most hits filed as inhibitors; 420,000 tested, 12% active; further: nearly all actives have a fitted effect of over 55% in size
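Cell growth measured by CellTiter-Glo luminescence after a minimum 48 h, 37 C compound exposure with 20 nM CPT in Tdp1-knockout DT40 cells stably expressing hTDP1, seeded 400/well; qHTS titration format.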
KB-3-1 cytotox – KB-3-1 parental cell cytotoxicity | KB-3-1 viability, CellTiter-Glo ATP luminescence, 72 h | Potency, µM (highest dose often 46.1 µM), actives largely listed as cytotoxic | 400,000 tested, 1.4% active | AID 1347075; further: nearly all actives have a fitted effect of over 60% in size
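Cytotoxicity measured as CellTiter-Glo luminescence after 72 h at 37 C. Compound titrations were pinned onto drug-naive KB-3-1 parental adenocarcinoma cells grown in DMEM with 10% FBS, and normalized data fitted to concentration-response curves.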
HT1080NT lethal – kills 2HG-producing HT-1080-NT fibrosarcoma cells. Potency, µM (titrated, usually from 46.1 µM), for inactives: top-dose activity, negative = less viability, actives largely listed as cytotoxic. HT-1080-NT fibrosarcoma viability, CellTiter-Glo ATP luminescence, 48 h. 360,000 tested, 1.6% active. AID 686970;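 further: NT is the 2HG producing partner of a matched IDH1 knockdown line; 0% = DMSO-treated cells and -100% = media-only wells without cells; nearly all actives have a fitted effect of over 55% in size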
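750 cells/well, RPMI + 5% FBS; 2 h settle, compound pin-transfer, 48 h at 37 degrees C. CellTiter-Glo 10 min RT, luminescence. Normalized to DMSO and media-only wells.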
TDP1 cell noCPT – qHTS for Inhibitors of human tyrosyl-DNA phosphodiesterase 1 (TDP1): qHTS in cells in absence of CPT | DT40 Tdp1-/- hTDP1 cells, no CPT, ATP luminescence, 48 h | Potency, µM (doses to about 46.2 µM), for the others: at the top dose activity change, negative = growth inhibition, hits mostly inhibitors | 420,000 tested, 15% active; further: nearly all actives have a fitted effect of over 55% in size
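Camptothecin absent (DMSO only). Human TDP1-complemented DT40 knockout cells, 400 cells/well, 37 °C for minimum 48 hr; ATP measured via CellTiter-Glo, 30 min dark incubation, luminescence.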
Active calls of the source: *; i = inactive; ? = inconclusive; / = not tested or not shown. The call rests on the fitted dose curve; in most records, active means well fitted curve in the direction sought with a large enough effect; inconclusive means small, poorly fitted or top-dose-only effect, or another doubt; inactive means no such curve, though single readings can be large; an effect the other way counts as inactive or inconclusive. Unless noted, on the % scale 0 is the no-effect control and ±100 the full control effect; potency means the concentration at half of the fitted maximal effect.

SMILES	HT1080 IDH1KD tx	KB-V1 MDR tox	TDP1 cell CPT	KB-3-1 cytotox	HT1080NT lethal	TDP1 cell noCPT
CCOC(=O)C1CCN(C(=O)c2ccc(CNS(=O)(=O)c3ccc(OC)cc3)cc2)CC1	-3%	i	-18%	i	4%	-20%
NCCOB(c1ccccc1)c1ccccc1	/	/	?	/	/	16µM*
Cc1ccc(C(=O)NC2(C(F)(F)F)N=C(c3ccccc3)N(Cc3ccccc3)C2=O)cc1 (centres undefined)	/	i	?	i	/	26µM*
Cc1[nH]n(-c2ccc([N+](=O)[O-])cc2)c(=O)c1C=NCC1CCCO1 (centres undefined)	-17%	?	10µM*	?	-26%	10µM*
CC(C)(C)C(=O)NC1CC(=O)N(c2ccc3c(c2)OCCO3)C1 (centres undefined)	/	i	-1%	i	/	13%
CCc1cccc(C)c1NC(=O)CCn1nc(C)c2c(C)n(-c3ccccc3)nc2c1=O	/	i	-21%	i	/	-25%
Cc1ccc(S(=O)(=O)Nc2cc3c(cc2NCc2ccccc2)n(C)c(=O)n3C)c(C)c1	/	?	8.2µM*	i	/	23µM*
NC(=S)N/N=C/c1cn(-c2ccccc2)nc1-c1cccnc1	?	?	12µM*	?	?	2.9µM*
CN(C)S(=O)(=O)c1cccc(NC(=O)c2ccc(OC(F)(F)F)cc2)c1	3%	2.6µM*	?	?	9%	?
CCCCCOc1ccc(C(=O)CCC(=O)N2CCCC2)cc1	-23%	i	-13%	i	-23%	?
Cc1nc(C)c(C(=O)N/N=C/c2c[nH]c3ccccc23)s1	-27%	?	?	?	-24%	?
O=C(CC1(O)C(=O)N(Cc2ccccc2Cl)c2ccccc21)c1ccco1 (centres undefined)	3%	?	3.3µM*	?	1%	3.7µM*
Oc1ccc(NCc2ccccc2OCc2ccccc2F)cc1	-28%	?	18µM*	?	?	16µM*
COc1cc(NC(=O)NCCn2nnc3cc(S(=O)(=O)N(C)C)ccc32)cc(OC)c1	/	i	-24%	i	/	-3%
COc1ccc(-c2nc3ccccc3n3c(-c4ccc(OC)cc4)c4c(=O)n(C)c(=O)n(C)c4c23)cc1	/	i	?	i	/	?
CN1/C(=C\C(=O)CSc2nnc(N)s2)C(C)(C)c2ccccc21	-23%	i	?	i	0%	21µM*
COc1ccc(-c2nc3c4cnn(-c5ccccc5F)c4ncn3n2)cc1	/	/	9%	/	/	-4%
CCCCCCC1CCC(C(=O)Nn2c(C)nc3ccccc3c2=O)CC1 (centres undefined)	12%	?	?	i	14%	18µM*
COc1ccc(N2CCN(C(=O)CN3C(=O)CSc4c3c(C)nn4-c3ccccc3)CC2)cc1	/	i	?	i	/	?
COc1ccc(CCc2cc(OC)c(OC)c(OC)c2)cc1	?	2.6µM*	0.82µM*	0.52µM*	1.6µM*	0.58µM*
Cc1ccc(CSc2oc(-c3cccs3)nc2S(=O)(=O)c2ccccc2)cc1	/	?	?	i	/	?
Cc1cccc(N2CCN(S(=O)(=O)c3ccc4c(c3)CC(C)N4C(=O)C3CC3)CC2)c1C (centres undefined)	-1%	i	?	?	?	23µM*
CCOC(=O)n1c(=O)n(C)c2ccc(Br)cc21	12%	?	-27%	?	-1%	?
COc1cc(C(=O)Nc2cccc(OCc3cc(=O)n4cc(C)sc4n3)c2)cc(OC)c1OC	/	i	-29%	i	/	-30%
Cc1ccc(-n2ncc3c2CC(C)(C)CC3NC(=O)CCn2cncn2)cc1 (centres undefined)	2%	/	4%	/	2%	-1%
SMILES	HT1080 IDH1KD tx	KB-V1 MDR tox	TDP1 cell CPT	KB-3-1 cytotox	HT1080NT lethal	TDP1 cell noCPT
O=C(O)c1ccccc1C(=O)NNc1ccc(F)cc1	8.2µM*	i	-1%	i	?	-4%
CC(=O)c1ccc(S(=O)(=O)N(C)CCCC(=O)N2CCN(c3ncccn3)CC2)cc1	13%	?	-19%	i	6%	?
CC(C)C(=O)N1c2nc(-c3ccco3)nn2C2(CCCCC2)[C@@H]2CCCC[C@@H]21	/	/	-22%	/	/	-12%
COc1cc(OC)cc(-c2nnc(NC(=O)CCS(=O)(=O)c3ccccc3)o2)c1	-7%	i	?	i	-6%	16µM*
CC1CCc2cc(F)ccc2N1C(=O)CSc1nnc(-c2cccs2)n1C (centres undefined)	2%	7.3µM*	-13%	i	-1%	-10%
CCOC(=O)c1cc(OC(=O)c2ccc(OC)c(OC)c2)n(-c2ccccc2)n1	/	i	/	i	/	/
Cc1ccc2[nH]c3c(c2c1)CCC3=O	-15%	?	-4%	i	0%	-10%
Cc1ccc(CNS(=O)(=O)c2cnc(N)nc2)cc1	/	/	-1%	/	/	3%
COc1ccc(C2CCCCCN2C(=O)C2CCN(S(=O)(=O)c3cccc(C(C)=O)c3)CC2)cc1 (centres undefined)	-3%	18µM*	?	i	-6%	?
O=C(NC1CCC(O)CC1)c1ccc(NS(=O)(=O)c2cccc([N+](=O)[O-])c2)cc1 (centres undefined)	8%	?	-25%	i	3%	1%
O=C(N/N=C/c1ccccc1)c1ccc(N2CCCC2=O)cc1	0%	i	1%	i	0%	-8%
CNC(=O)c1c(NC(=O)c2nc(SCc3ccc(C)cc3)ncc2Cl)sc2c1CCCC2	/	i	1%	i	/	-15%
